{
  "source": "PubChem BioAssay (NCATS)",
  "note": "“And” between values parts separate entries of the source, which are not always exact repeats. Identical values can stand only once. Results filed as inconclusive are left out. The source made the active and inactive calls. Unless noted, calls follow the shape of the dose curve; as a rule, active = well fitted inhibition curve with a large enough effect; inconclusive = small, poorly fitted or top-dose-only effect; inactive = no such curve, though single readings can be large or run the other way.",
  "data": [
    {"system": "not listed separately", "assay": "qHTS assay to identify inhibitors of the type 1 interferon - major histocompatibility complex class I in skeletal muscle: Counter screen cell viability and HiBit confirmation (AID 1347412); also: nearly all actives have a fitted effect of over 60% in size; also: potency is read from the fitted curve at half-maximal effect; as to activity change, negative = inhibition: % is scaled to controls: 0 for no effect and ±100 for the full control effect", "details": "iHSKM muscle cells + IFN-b, HiBiT or CellTiter-Glo, 24 h; HiBiT; at 45.9 µM (top of the series)", "in_short": "(§1)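 CRISPR HLA-B*08:01-HiBit immortalized human myoblasts (C25cl48) stimulated with 4 ng/ml IFN-beta and compounds (12-point 1:3, top 46 uM final) for 24 h at 37 C. Duplicate plates read by HiBit lytic luminescence or CellTiter Glo ATP.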", "values": [
      {"smiles": "COc1ccc(Cc2nccc3cc(OC)c(OC)cc23)cc1OC", "activity change, negative = inhibition": "-26.2% (inactive)"},
      {"smiles": "Cc1ccc(C(=O)Nc2cccc(C(F)(F)F)c2)cc1Nc1nc(-c2cccnc2)nc2c1cnn2C", "activity change, negative = inhibition": "-9.48% (inactive)"},
      {"smiles": "C[C@H](NC(=O)C(=O)Nc1ccccc1C(C)(C)C)C(=O)N[C@@H](CC(=O)O)C(=O)COc1c(F)c(F)cc(F)c1F", "activity change, negative = inhibition": "-0.932% (inactive)"}
    ]},
    {"system": "not listed separately", "assay": "qHTS assay to identify inhibitors of the type 1 interferon - major histocompatibility complex class I in skeletal muscle: Counter screen cell viability and HiBit confirmation (AID 1347412); also: nearly all actives have a fitted effect of over 60% in size; also: potency is read from the fitted curve at half-maximal effect; as to activity change, negative = inhibition: % is scaled to controls: 0 for no effect and ±100 for the full control effect", "details": "iHSKM muscle cells + IFN-b, HiBiT or CellTiter-Glo, 24 h; Viability", "in_short": "as §1", "values": [
      {"smiles": "O=C1C(Cl)=C(NCCN2CCOCC2)C(=O)c2ncccc21", "Potency": "5.57 µM (active)"},
      {"smiles": "NS(=O)(=O)c1cccc2c1C(=O)c1cccc(O)c1C2=O", "Potency": "0.496 µM (active)"},
      {"smiles": "COCCOc1nc(-c2ccc(Cl)c(Cl)c2)n(-c2ccc(NC(=O)CCl)cc2)n1", "Potency": "7.87 µM (active)"},
      {"smiles": "O=C1c2ccccc2-[n+]2ccc3c([nH]c4ccccc43)c21", "Potency": "2.22 µM (active)"},
      {"smiles": "CC1(C)CCC2=C(O1)c1ccccc1C(=O)C2=O", "Potency": "24.9 µM (active)"},
      {"smiles": "NS(=O)(=O)c1ccc(NC2=CC(=O)c3ccccc3C2=O)cc1", "Potency": "4.97 µM (active)"}
    ]},
    {"system": "not listed separately", "assay": "qHTS assay to identify inhibitors of the type 1 interferon - major histocompatibility complex class I in skeletal muscle: Counter screen cell viability and HiBit confirmation (AID 1347412); also: nearly all actives have a fitted effect of over 60% in size; also: potency is read from the fitted curve at half-maximal effect; as to activity change, negative = inhibition: % is scaled to controls: 0 for no effect and ±100 for the full control effect", "details": "iHSKM muscle cells + IFN-b, HiBiT or CellTiter-Glo, 24 h; Viability; at 45.9 µM (top of the series)", "in_short": "as §1", "values": [
      {"smiles": "COc1cc(Nc2ncc(F)c(Nc3ccc4c(n3)NC(=O)C(C)(C)O4)n2)cc(OC)c1OC", "activity change, negative = inhibition": "-9.37% (inactive)"},
      {"smiles": "Oc1ccc(C2CCN(c3ccnc4ccccc34)CC2)cc1O", "activity change, negative = inhibition": "-0.0528% (inactive)"},
      {"smiles": "CC(=O)Nc1ccc([C@H](C)C(=O)Nc2ncc(C(C)C)s2)cc1", "activity change, negative = inhibition": "-0.582% (inactive)"},
      {"smiles": "O=C(O)c1ccccc1C(=O)Nc1ccc(-c2ccccc2)cc1", "activity change, negative = inhibition": "-4.23% (inactive)"},
      {"smiles": "COc1ccc(Cc2nccc3cc(OC)c(OC)cc23)cc1OC", "activity change, negative = inhibition": "-0.43% (inactive)"},
      {"smiles": "Cc1ccc(C(=O)Nc2cccc(C(F)(F)F)c2)cc1Nc1nc(-c2cccnc2)nc2c1cnn2C", "activity change, negative = inhibition": "-7.92% (inactive)"},
      {"smiles": "CC(C)(C)C(=O)Oc1ccc2c(c1)nc(NC(=O)c1cccc([N+](=O)[O-])c1)n2CCCO", "activity change, negative = inhibition": "-3.08% (inactive)"},
      {"smiles": "C[C@H](NC(=O)C(=O)Nc1ccccc1C(C)(C)C)C(=O)N[C@@H](CC(=O)O)C(=O)COc1c(F)c(F)cc(F)c1F", "activity change, negative = inhibition": "0.0107% (inactive)"},
      {"smiles": "CO[C@H]1C(=O)[C@]2(C)[C@@H](OC)C[C@H]3OC[C@@]3(OC(C)=O)[C@H]2[C@H](OC(=O)c2ccccc2)[C@]2(O)C[C@H](OC(=O)[C@H](O)[C@@H](NC(=O)OC(C)(C)C)c3ccccc3)C(C)=C1C2(C)C", "activity change, negative = inhibition": "-18.6% (inactive)"}
    ]},
    {"target": "Nuclear receptor subfamily 1 group I member 2 (Rattus norvegicus) (UniProt Q9R1A7)", "sequence (Q9R1A7 whole entry, looked up)": "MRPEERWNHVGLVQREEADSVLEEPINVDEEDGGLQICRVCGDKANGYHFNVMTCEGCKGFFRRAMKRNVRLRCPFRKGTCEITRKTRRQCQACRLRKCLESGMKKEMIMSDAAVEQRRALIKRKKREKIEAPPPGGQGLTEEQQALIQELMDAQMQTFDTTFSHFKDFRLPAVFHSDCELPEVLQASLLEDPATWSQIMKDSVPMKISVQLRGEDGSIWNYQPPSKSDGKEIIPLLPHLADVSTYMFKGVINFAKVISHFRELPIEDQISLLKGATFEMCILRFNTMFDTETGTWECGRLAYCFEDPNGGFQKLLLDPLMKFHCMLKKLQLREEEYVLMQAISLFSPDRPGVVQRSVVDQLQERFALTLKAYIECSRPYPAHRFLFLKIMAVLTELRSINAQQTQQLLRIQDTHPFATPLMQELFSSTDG", "assay": "qHTS assay for small molecule activators of the rat pregnane X receptor (rPXR) signaling pathway (AID 651751; call rule not given here; also: 0% is about no effect)", "details": "rPXR reporter cells, luciferase (One-Glo), 24 h", "values": [
      {"smiles": "O=c1c(-c2ccc(O)cc2)coc2cc(O)ccc12", "max response": "6.21% (inactive) and 11.9% (inactive)"},
      {"smiles": "O=c1cc(-c2ccc(O)cc2)oc2cc(O)cc(O)c12", "max response": "-6.83% (inactive) and -1.04% (inactive)"},
      {"smiles": "O=c1c(O)c(-c2ccc(O)cc2)oc2cc(O)cc(O)c12", "max response": "0.424% (inactive) and -1.67% (inactive)"},
      {"smiles": "O=C(O)c1cc(O)c2c(c1)C(=O)c1cccc(O)c1C2=O", "max response": "-2.8% (inactive)"},
      {"smiles": "O=c1cc(-c2ccccc2)oc2cc(O)cc(O)c12", "max response": "-2.91% (inactive)"}
    ]}
  ]
}
